A selection: hits, their analogues and other compounds. The true share with any hit is near 3.1%.
A549 tox-1 – Nrf2 qHTS screen for inhibitors: counterscreen for cytotoxicity. AID 504648, 2011. 0.16% of 390,000 active. A549 ARE-Fluc cells, CellTiter-Fluor viability, 18-24 h. Potency, µM (doses to about 46 µM), for the others: top-dose activity change, negative = cytotoxicity, most hits filed as inhibitors; note: % is set by controls: 0 for no effect and ±100 for the full control effect
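A549 ARE-Fluc cells in 5% FBS OPTI-MEM, 5000 cells/well, rested 2 h then exposed to compounds in concentration-response for 18-24 h at 37 °C. Viability by CellTiter-Fluor fluorescence (Ex 405/Em 525) after 30 min; luciferase luminescence (BugLite, 15 min, RT) read afterwards.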
mIDH1 inhibitor – qHTS for Inhibitors of mutant isocitrate dehydrogenase 1 (IDH1): qHTS; IDH1-R132H enzyme, NADPH consumption, diaphorase/resazurin fluorescence; Potency, µM (highest dose often 76.6 µM), for the others: at the highest dose activity change, negative = inhibition, most hits filed as inhibitors; 0.093% of 390,000 active; AID 602179, 2012; note: % is set by controls: 0 for no effect and ±100 for the full control effect; nearly all actives have a fitted effect of over 65% in size
Target sequence (O75874 whole entry R132H, stated change not applied): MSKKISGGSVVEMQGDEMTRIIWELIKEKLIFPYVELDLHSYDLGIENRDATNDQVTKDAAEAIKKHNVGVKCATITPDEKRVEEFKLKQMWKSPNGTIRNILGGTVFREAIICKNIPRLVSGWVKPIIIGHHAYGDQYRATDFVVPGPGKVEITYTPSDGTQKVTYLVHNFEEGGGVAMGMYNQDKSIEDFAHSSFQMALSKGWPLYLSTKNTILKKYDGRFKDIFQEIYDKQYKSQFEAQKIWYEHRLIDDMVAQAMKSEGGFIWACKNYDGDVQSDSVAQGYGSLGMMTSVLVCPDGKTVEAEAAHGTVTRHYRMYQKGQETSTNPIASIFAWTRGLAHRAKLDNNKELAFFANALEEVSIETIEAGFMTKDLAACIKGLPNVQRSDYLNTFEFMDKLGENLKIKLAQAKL
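IDH1-R132H (0.5 ug/mL) preincubated 30 min with compound, then NADPH (0.016 mM) and alpha-KG (2 mM) added; 80 min at RT, pH 7.5. Remaining NADPH coupled via diaphorase/resazurin to fluorescence (540/590 nm); concentration-response curves normalized to no-enzyme control.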
TrxR1 substrate – qHTS Assay for Substrates of Mammalian Selenoprotein Thioredoxin Reductase 1 (TrxR1): qHTS; purified TrxR1 substrate turnover, NADPH consumption readout; Thioredoxin reductase 1, cytoplasmic (Rattus norvegicus), O89049; 0.01% of 390,000 active; Potency, µM (highest dose often 114 µM), for the others: top-dose activity change, negative = substrate turnover; note: % is set by controls: 0 for no effect and ±100 for the full control effect; nearly all actives have a fitted effect of over 50% in size
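Rat TrxR1, dispensed at 90 nM, was prereduced with 400 uM NADPH (final) for 5 min at ~22 deg C, then incubated with compound 15 min before 400 uM selenite. A first-read NADPH fluorescence drop versus no-compound background flagged substrates.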
rTrxR1 inhibitor – qHTS Assay for Inhibitors of Mammalian Selenoprotein Thioredoxin Reductase 1 (TrxR1): qHTS; Thioredoxin reductase 1, cytoplasmic (Rattus norvegicus), O89049; recombinant rTrxR1, NADPH fluorescence consumption, selenite substrate; Potency, µM (series often up to 114 µM), for the others: top-dose activity change, negative = inhibition, actives largely listed as inhibitors; 1% of 390,000 active; AID 588453, 2011; note: % is set by controls: 0 for no effect and ±100 for the full control effect; nearly all actives have a fitted effect of over 65% in size
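Rat TrxR1 (90 nM in the dispensed reagent) was pre-reduced with 400 uM NADPH for 5 min at room temperature, then incubated with compound for 15 min. After 400 uM selenite was added, NADPH fluorescence (Ex 340/Em 450 nm) was followed for 8 min.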
Mito fusion act – qHTS Assay for Small Molecule Inhibitors of Mitochondrial Division or Activators of Mitochondrial Fusion; S. cerevisiae fusion-defective mutant growth rescue, CellTiterGlo 48 h; Potency, µM (top dose mostly 46.1 µM), inactives show top-dose growth rescue (activation), actives largely listed as activators; 0.23% of 320,000 active; note: % of control where 0% means no effect; nearly all actives have a fitted effect of over 45% in size
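S. cerevisiae fusion-defective temperature-sensitive mutants (e.g. fzo1-1, mgm1-5) grown 48 h at 37C in YPEG (ethanol/glycerol non-fermentable) medium with 23 nl compound per well; growth rescue read as CellTiterGlo luminescence.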
Nrf2 block – Nrf2 qHTS screen for inhibitors; Potency, µM (titrated, usually from 46 µM), inactives show at the highest dose activity change, negative = inhibition, most hits filed as inhibitors; A549 ARE-Fluc reporter, luciferase luminescence, 18-24 h; 2.1% of 360,000 active; note: % is set by controls: 0 for no effect and ±100 for the full control effect; nearly all actives have a fitted effect of over 60% in size
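In this cell-based qHTS, ARE-driven firefly luciferase in A549 cells reports Nrf2 activity; the luminescent signal after BugLite lysis is the measured value, with a prior CellTiter-Fluor read for cell health.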
FLuc enzyme inh – Nrf2 qHTS screen for inhibitors: Purified Fluc Biochemical Counterscreen for Hit Validation; shares compounds with Nrf2 block; 4% of 1,400 active; Potency, µM (highest dose often 57.5 µM), for inactives: at the top dose activity change, negative = inhibition, hits mostly inhibitors; purified firefly luciferase, luminescence inhibition; note: % is set by controls: 0 for no effect and ±100 for the full control effect; nearly all actives have a fitted effect of over 65% in size
A549 tox-2 – Nrf2 qHTS screen for inhibitors: A549 ARE-Fluc Cytotoxicity Counterscreen for Hit Validation; A549 ARE-Fluc cells, cytotoxicity counterscreen; shares compounds with Nrf2 block; 2% of 1,400 active; Potency, µM (doses to about 46.1 µM), for the others: top-dose activity change, negative = cytotoxicity, usual class: inhibitors;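 note: cells exposed to compounds for 18 to 24 hours; % is set by controls: 0 for no effect and ±100 for the full control effect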
ARE-Fluc inh – Nrf2 qHTS screen for inhibitors: Nrf2 A549 ARE-Fluc Confirmation Assay for Hit Validation; shares compounds with Nrf2 block; Potency, µM (series often up to 46.1 µM), for inactives: top-dose activity change, negative = inhibition, hits mostly inhibitors; 74% of 1,400 active; AID 720524, 2013; A549 ARE-firefly luciferase reporter, luminescence; note: % is set by controls: 0 for no effect and ±100 for the full control effect; nearly all actives have a fitted effect of over 65% in size
The depositor's hits bear a star; u = inconclusive; x = no result shown; ! = a repeat was not active; [ ] = another dose, or the depositor's remark. Calls come from the whole dose curve; as a rule, active = well fitted curve in the direction sought with a large enough effect; inconclusive = small, poorly fitted or top-dose-only effect, or another doubt; inactive = no such curve, though single readings can be large; an effect the other way counts as inactive or inconclusive. Potency is the fitted concentration of half-maximal effect.

SMILES	A549 tox-1	mIDH1 inhibitor	TrxR1 substrate	rTrxR1 inhibitor	Mito fusion act	Nrf2 block	FLuc enzyme inh	ARE-Fluc inh	others
CCn1c(O)c(/C=N/NC(=O)c2ccccc2)c(=O)[nH]c1=S	-2%	-4%	-7%	-3%	2%	15%	x	x
C[C@H](N)Cc1cccc(C(F)(F)F)c1	x	x	9%[57.1 µM]	18%[57.1 µM]	-6%	x	x	x
COC(=O)C1=C(c2ccc(Cl)c(C(F)(F)F)c2)C[C@@H]2CC[C@H]1N2C(=O)NCCNC(C)=O	0%	-6%	0%[57.1 µM]	-7%[57.1 µM]	-3%	23%	x	x
CC(=O)Nc1ccc(C(=O)OCC(=O)Nc2ccc(Cl)cc2C(=O)c2ccccc2)cc1	-1%	u	-6%	2%	16%	5%	x	x
Cc1ccc2c(c1)C(c1ccccc1)=NCC(=O)N2	-1%	-1%	7%	17%	-3%	11%	x	x
CC(C)c1ccc(N2C(=O)NC(=O)/C(=C\C=C\c3ccco3)C2=O)cc1	u	0%	-5%	-22%	23%	u	x	x
O=C(O)CCn1cc(C=C2C(=O)NC(=S)NC2=O)c(-c2ccccc2)n1	0%	1%	5%[57.1 µM]	u	13%	-5%	x	x
CC(C)(C)OC(=O)NCc1ccc(CNC(=O)c2nc[nH]c2C(=O)NCc2ccc(CNC(=O)OC(C)(C)C)cc2)cc1	3%	-11%	0%[57.1 µM]	21%[57.1 µM]	x	6.5µM*	3%	13µM*	A549 tox-2=-13%
Cc1[nH]nc2ccc(-c3cncc(OC[C@@H](N)Cc4c[nH]c5ccccc45)c3)cc12	u	-1%[38.3 µM]	-7%	4%	x	5.2µM*	-1%	x	A549 tox-2=u
CCCCCCC[n+]1ccc(-c2cc[n+](CCCCCCC)cc2)cc1	-23%	0%	-4%	-9%	-7%	2.6µM*	-8%	8.2µM*	A549 tox-2=-22%
C[C@@H]1C[C@@H]([C@H](O)CC2CC(=O)NC(=O)C2)C(=O)[C@@H](C)C1	u	5%	4%	12%	-49%	0.58µM*	-11%	5.8µM*	A549 tox-2=-29%
COc1cc2c(cc1OC)C1C(=O)c3ccc4c(c3OC1CO2)CC(C(C)C)O4 (configuration not stated)	-7%	-8%	-4%[2.29 µM]	-6%[2.29 µM]	x	0.092µM*	-1%	0.058µM*	A549 tox-2=-16%
CC(=O)OC1(C)CC(C)C(=O)C(C(O)CC2CC(=O)NC(=O)C2)C1 (configuration not stated)	u	12%	3%	3%[57.1 µM]	x	0.058µM*	1%	5.2µM*	A549 tox-2=-2%

Source: PubChem
